# Experimental data published in PubChem BioAssay AID1159580 (chemical genetic matrix, 2015).
# Among all 5,500 compounds or so, about 2,000 (36%) were called active. Inconclusive results (about 18%) are left out. The list shows a part of the results. Values without a mark were called inactive. Cut-off read from the data, not from the text of the source: active = normalized growth mostly below about 0.91 (no sharp cut-off); inconclusive = no clear call, values can overlap the other calls; inactive = mostly above about 0.92.
# Assay: chemical genetic growth profiling, strain panel (AID 1159580);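 note: tested at 20 µM; growth read once vehicle control cultures reached saturation at 30 °C; 1 = growth at the plate median or of vehicle wells; lower values mean less growth of the strain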
# Conditions: growth OD
# [1] = S. cerevisiae deletion strains, locus YDL101C, strain DUN1, hits give low values
# [2] = S. cerevisiae deletion strains, locus YHR030C, strain SLT2, hits give low values
structure (smiles),measurement,setting,value
COc1cccc(CC(=O)NN)c1,normalized growth,"S. cerevisiae deletion strains, locus YAL013W, strain DEP1, hits give low values",0.982
same,normalized growth,"S. cerevisiae deletion strains, locus YBR229C, strain ROT2, hits give low values",1.02
same,normalized growth,[1],1.05
same,normalized growth,"S. cerevisiae deletion strains, locus YDL134C, strain PPH21, hits give low values",0.995
same,normalized growth,"S. cerevisiae deletion strains, locus YDR150W, strain NUM1, hits give low values",1.03
same,normalized growth,"S. cerevisiae deletion strains, locus YEL061C, strain CIN8, hits give low values",1
same,normalized growth,"S. cerevisiae deletion strains, locus YGR078C, strain PAC10, hits give low values",1.04
same,normalized growth,"S. cerevisiae deletion strains, locus YGR229C, strain SMI1, hits give low values",0.999
same,normalized growth,[2],1.06
same,normalized growth,"S. cerevisiae deletion strains, locus YHR087W, strain rtc3, hits give low values",0.971
same,normalized growth,"S. cerevisiae deletion strains, locus YJL187C, strain SWE1, hits give low values",0.981
same,normalized growth,"S. cerevisiae deletion strains, locus YJR043C, strain POL32, hits give low values",1.02
same,normalized growth,"S. cerevisiae deletion strains, locus YJR075W, strain HOC1, hits give low values",0.991
same,normalized growth,"S. cerevisiae deletion strains, locus YKL190W, strain CNB1, hits give low values",1
same,normalized growth,"S. cerevisiae deletion strains, locus YLR039C, strain RIC1, hits give low values",1.02
same,normalized growth,"S. cerevisiae deletion strains, locus YLR058C, strain SHM2 (second series), hits give low values",0.987
same,normalized growth,"S. cerevisiae deletion strains, locus YLR085C, strain ARP6, hits give low values",0.995
same,normalized growth,"S. cerevisiae deletion strains, locus YLR262C, strain YPT6, hits give low values",0.98
same,normalized growth,"S. cerevisiae deletion strains, locus YML094W, strain GIM5, hits give low values",0.982
same,normalized growth,"S. cerevisiae deletion strains, locus YMR219W, strain ESC1, hits give low values",0.986
same,normalized growth,"S. cerevisiae deletion strains, locus YMR263W, strain SAP30, hits give low values",1
same,normalized growth,"S. cerevisiae deletion strains, locus YMR307W, strain GAS1, hits give low values",0.987
same,normalized growth,"S. cerevisiae deletion strains, locus YNL153C, strain GIM3, hits give low values",1.04
same,normalized growth,"S. cerevisiae deletion strains, locus YNL298W, strain CLA4 (second series), hits give low values",1.02
same,normalized growth,"S. cerevisiae deletion strains, locus YNL322C, strain KRE1, hits give low values",1.01
same,normalized growth,"S. cerevisiae deletion strains, locus YNR030W, strain Alg12, hits give low values",0.986
same,normalized growth,"S. cerevisiae deletion strains, locus YPL055C, strain LGE1, hits give low values",0.96
same,normalized growth,"S. cerevisiae deletion strains, locus YPL241C, strain CIN2, hits give low values",1.01
same,normalized growth,"S. cerevisiae deletion strains, locus YPR135W, strain CTF4, hits give low values",1.04
same,normalized growth,"S. cerevisiae strains, strain wild type, hits give low values",1.02
CSC(SC)=C(C#N)C(=O)c1ccccc1Cl,normalized growth,"S. cerevisiae deletion strains, locus YAR019C, strain CDC15, hits give low values",0.422 (active)
same,normalized growth,"S. cerevisiae deletion strains, locus YBL105C, strain PKC1, hits give low values",0.636 (active)
same,normalized growth,"S. cerevisiae deletion strains, locus YBR135W, strain CKS1, hits give low values",0.816 (active)
same,normalized growth,"S. cerevisiae deletion strains, locus YBR160W, strain CDC28, hits give low values",0.937
same,normalized growth,"S. cerevisiae deletion strains, locus YDL017W, strain CDC7, hits give low values",0.911
same,normalized growth,"S. cerevisiae deletion strains, locus YDL028C, strain MPS1, hits give low values",0.934
same,normalized growth,[1],0.583 (active)
same,normalized growth,"S. cerevisiae deletion strains, locus YDL108W, strain KIN28, hits give low values",0.927
same,normalized growth,"S. cerevisiae deletion strains, locus YDL132W, strain cdc53, hits give low values",0.626 (active)
same,normalized growth,"S. cerevisiae deletion strains, locus YDL214C, strain PRR2, hits give low values",0.135 (active)
same,normalized growth,"S. cerevisiae deletion strains, locus YDR052C, strain DBF4, hits give low values",0.826 (active)
same,normalized growth,"S. cerevisiae deletion strains, locus YDR054C, strain cdc34, hits give low values",0.507 (active)
same,normalized growth,"S. cerevisiae deletion strains, locus YDR226W, strain ADK1, hits give low values",0.911
same,normalized growth,"S. cerevisiae deletion strains, locus YDR477W, strain SNF1, hits give low values",0.134 (active)
same,normalized growth,"S. cerevisiae deletion strains, locus YER123W, strain YCK3, hits give low values",0.114 (active)
same,normalized growth,"S. cerevisiae deletion strains, locus YER133W, strain GLC7, hits give low values",0.116 (active)
same,normalized growth,"S. cerevisiae deletion strains, locus YFL009W, strain cdc4, hits give low values",0.707 (active)
same,normalized growth,"S. cerevisiae deletion strains, locus YFL029C, strain CAK1, hits give low values",0.326 (active)
same,normalized growth,"S. cerevisiae deletion strains, locus YFR003C, strain YPI1, hits give low values",0.915
same,normalized growth,"S. cerevisiae deletion strains, locus YFR019W, strain FAB1, hits give low values",0.105 (active)
same,normalized growth,"S. cerevisiae deletion strains, locus YGR040W, strain KSS1, hits give low values",0.13 (active)
same,normalized growth,"S. cerevisiae deletion strains, locus YGR052W, strain FMP48, hits give low values",0.144 (active)
same,normalized growth,"S. cerevisiae deletion strains, locus YGR092W, strain DBF2, hits give low values",0.118 (active)
same,normalized growth,[2],0.118 (active)
same,normalized growth,"S. cerevisiae deletion strains, locus YHR079C, strain IRE1, hits give low values",0.134 (active)
same,normalized growth,"S. cerevisiae deletion strains, locus YHR082C, strain KSP1, hits give low values",0.133 (active)
same,normalized growth,"S. cerevisiae deletion strains, locus YHR205W, strain SCH9, hits give low values",0.0151 (active)
same,normalized growth,"S. cerevisiae deletion strains, locus YIL147C, strain SLN1, hits give low values",0.937
same,normalized growth,"S. cerevisiae deletion strains, locus YJL095W, strain BCK1, hits give low values",0.119 (active)
same,normalized growth,"S. cerevisiae deletion strains, locus YJL157C, strain FAR1, hits give low values",0.121 (active)
same,normalized growth,"S. cerevisiae deletion strains, locus YJR016C, strain ILV3, hits give low values",0.863 (active)
same,normalized growth,"S. cerevisiae deletion strains, locus YJR066W, strain TOR1 (second series), hits give low values",0.105 (active)
same,normalized growth,"S. cerevisiae deletion strains, locus YJR066W, strain TOR1, hits give low values",0.105 (active)
same,normalized growth,"S. cerevisiae deletion strains, locus YKL048C, strain ELM1, hits give low values",0.182 (active)
same,normalized growth,"S. cerevisiae deletion strains, locus YKL067W, strain YNK1, hits give low values",0.163 (active)
same,normalized growth,"S. cerevisiae deletion strains, locus YKL101W, strain HSL1, hits give low values",0.153 (active)
same,normalized growth,"S. cerevisiae deletion strains, locus YKL203C, strain TOR2, hits give low values",0.0997 (active)
same,normalized growth,"S. cerevisiae deletion strains, locus YLR113W, strain HOG1, hits give low values",0.147 (active)
same,normalized growth,"S. cerevisiae deletion strains, locus YLR133W, strain CKI1, hits give low values",0.132 (active)
same,normalized growth,"S. cerevisiae deletion strains, locus YLR403W, strain SFP1, hits give low values",0.0452 (active)
same,normalized growth,"S. cerevisiae deletion strains, locus YML070W, strain DAK1, hits give low values",0.113 (active)
same,normalized growth,"S. cerevisiae deletion strains, locus YMR001C, strain CDC5, hits give low values",0.732 (active)
same,normalized growth,"S. cerevisiae deletion strains, locus YMR205C, strain PFK2 (second series), hits give low values",0.179 (active)
same,normalized growth,"S. cerevisiae deletion strains, locus YNL006W, strain LST8, hits give low values",0.304 (active)
same,normalized growth,"S. cerevisiae deletion strains, locus YNL020C, strain ARK1, hits give low values",0.115 (active)
same,normalized growth,"S. cerevisiae deletion strains, locus YNL161W, strain CBK1, hits give low values",0.661 (active)
same,normalized growth,"S. cerevisiae deletion strains, locus YNL183C, strain NPR1, hits give low values",0.133 (active)
same,normalized growth,"S. cerevisiae deletion strains, locus YNL207W, strain RIO2, hits give low values",0.355 (active)
same,normalized growth,"S. cerevisiae deletion strains, locus YNL307C, strain MCK1 (second series), hits give low values",0.106 (active)
same,normalized growth,"S. cerevisiae deletion strains, locus YOL078W, strain AVO1, hits give low values",0.573 (active)
same,normalized growth,"S. cerevisiae deletion strains, locus YOL136C, strain PFK27, hits give low values",0.101 (active)
same,normalized growth,"S. cerevisiae deletion strains, locus YOR061W, strain CKA2, hits give low values",0.122 (active)
same,normalized growth,"S. cerevisiae deletion strains, locus YOR119C, strain RIO1, hits give low values",0.125 (active)
same,normalized growth,"S. cerevisiae deletion strains, locus YOR231W, strain MKK1, hits give low values",0.127 (active)
same,normalized growth,"S. cerevisiae deletion strains, locus YPL031C, strain PHO85, hits give low values",0.108 (active)
same,normalized growth,"S. cerevisiae deletion strains, locus YPL153C, strain RAD53, hits give low values",0.121 (active)
same,normalized growth,"S. cerevisiae deletion strains, locus YPL204W, strain HRR25, hits give low values",0.117 (active)
same,normalized growth,"S. cerevisiae deletion strains, locus YPL209C, strain IPL1, hits give low values",0.774 (active)
same,normalized growth,"S. cerevisiae deletion strains, locus YPL256C, strain CLN2, hits give low values",0.161 (active)
same,normalized growth,"S. cerevisiae deletion strains, locus YPR025C, strain CCL1, hits give low values",0.723 (active)
same,normalized growth,"S. cerevisiae deletion strains, locus YPR106W, strain ISR1, hits give low values",0.936
same,normalized growth,"S. cerevisiae deletion strains, locus YPR111W, strain DBF20, hits give low values",0.934
same,normalized growth,"S. cerevisiae deletion strains, strain NNK1, hits give low values",0.342 (active)
same,normalized growth,"S. cerevisiae deletion strains, strain TSCII, hits give low values",0.434 (active)
